Data from PubChem BioAssay (NCATS).
Inconclusive results are not listed. Active and inactive are the calls of the source. Calls come from the whole dose curve; as a rule, active = well fitted curve in the direction sought with a large enough effect; inconclusive = small, poorly fitted or top-dose-only effect, or another doubt; inactive = no such curve, though single readings can be large; an effect the other way counts as inactive or inconclusive.

Tests used:
[1] = Cellular Toxicity (caspase-3) Mesangial (AID 660); conditions: mesangial cells, normalized: DMSO 0%, 100 µM tamoxifen 100%; at 91.7 µM (top of the series);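 note: combined caspase 3 and 7 activity read by Caspase-Glo luminescence; cells exposed to compound for 16 h before the caspase read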
Outline: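 Caspase 3/7 activation measured by Caspase-Glo 3/7 luminescence (20 min, room temperature) following 16 h exposure of mesangial cells (1000/well); AC50 from Hill-equation fit, normalized to DMSO and 100 uM tamoxifen.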

[2] = Cellular Toxicity (caspase-3) SK-N-SH (AID 661);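 note: 0% = DMSO basal and 100% = 10 µM staurosporine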
Outline: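 Caspase 3/7 activation was read by luminogenic substrate cleavage after 16 hour treatment of SK-N-SH cells. Signal was scaled between DMSO and 10 uM staurosporine, and concentration-response data were fitted with the Hill equation for AC50.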

[3] = Cellular Toxicity (caspase-3) H-4-II-E (AID 663); conditions: H-4-II-E rat hepatoma, scaled: DMSO 0%, 100 µM tamoxifen 100%; at 92.2 µM (top of the series);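 note: cells exposed to compound for 16 hr before readout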
Outline: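 Caspase 3/7 activation measured in H-4-II-E cells in complete culture medium after 16 hr treatment at 37 °C, using luciferase-coupled substrate readout; AC50 values come from Hill-equation fits of normalized concentration-response data.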

[4] = Cellular Toxicity (caspase-3) Hek293 (AID 664); conditions: HEK293 caspase-3 activation, DMSO = 0%, 100 µM tamoxifen = 100%; at 92.2 µM (top of the series);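 note: cells exposed to compound for 16 h at 37 °C before readout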
Outline: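 Concentration-response qHTS: caspase 3/7 activation measured by luminescent aminoluciferin substrate cleavage after 16 h compound exposure of Hek 293 cells. AC50 from Hill equation, with DMSO as basal and 100 uM tamoxifen as 100%.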

[5] = Cellular Toxicity (caspase-3) N2a (AID 665);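 note: compound exposure lasted 16 h at 37 °C before readout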
Outline: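 Caspase-3/7 activation measured as luminescence from Caspase-Glo reagent (1 h, room temperature) after 16 h compound exposure of mouse N2a cells. AC50 values from Hill-equation concentration-response, scaled between DMSO and 10 uM staurosporine.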

[6] = Cellular Toxicity (caspase-3) NIH 3T3 (AID 666);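 note: caspase signal read after 16 h compound exposure; 0% = DMSO basal and 100% = 100 µM tamoxifen stimulation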
Outline: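 Caspase-Glo 3/7 luminescence reported caspase activation in 1000 NIH 3T3 cells/well after 16 h compound exposure at 37 C. DMSO set basal and 100 uM tamoxifen set 100% stimulation; concentration-response modeled with the Hill equation for AC50.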

[7] = Cellular Toxicity (caspase-3) Renal Proximal Tubule (AID 667); conditions: Potency: caspase-3 activation;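 note: cells exposed to compound for 16 hours at 37 °C before detection; 0% = DMSO basal and 100% = 10 µM staurosporine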
Outline: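 In qHTS format, rat primary proximal tubule cells seeded at 1000 per well are exposed to compounds for 16 hours at 37 °C. An increase in Caspase-Glo 3/7 luminescence indicates caspase activation.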

[8] = target: Cytochrome P450 3A4 (Homo sapiens) (UniProt P08684); experiment: qHTS Assay for Inhibitors and Substrates of Cytochrome P450 3A4 (AID 884); note: % is set by controls: 0 for no effect and ±100 for the full control effect; nearly all actives have a fitted effect of over 50% in size
Outline: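 Luminescent readout of luciferin produced by CYP3A4 (20 nM) dealkylation of Luciferin-PPXE, 25 uM (its KM). NADPH-driven reaction ran 60 min at RT after 10 min compound preincubation; data scaled to 57 uM ketoconazole as 100% inhibition.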

[9] = Cell Viability - LYMP2-001 (AID 921);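 note: cells exposed to compound for 24 h at 37 °C; 0% = DMSO only and full inhibition = tetraoctylammonium bromide control wells; nearly all actives have a fitted effect of over 70% in size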
Outline: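 qHTS, 1536-well; lymphoblastoid cells, 24 hr compound, 37 C; ATP by CellTiter-Glo, 30 min RT; luminescence; Hill-fit AC50.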

Sequence of Cytochrome P450 3A4 (Homo sapiens) (P08684 whole entry, looked up): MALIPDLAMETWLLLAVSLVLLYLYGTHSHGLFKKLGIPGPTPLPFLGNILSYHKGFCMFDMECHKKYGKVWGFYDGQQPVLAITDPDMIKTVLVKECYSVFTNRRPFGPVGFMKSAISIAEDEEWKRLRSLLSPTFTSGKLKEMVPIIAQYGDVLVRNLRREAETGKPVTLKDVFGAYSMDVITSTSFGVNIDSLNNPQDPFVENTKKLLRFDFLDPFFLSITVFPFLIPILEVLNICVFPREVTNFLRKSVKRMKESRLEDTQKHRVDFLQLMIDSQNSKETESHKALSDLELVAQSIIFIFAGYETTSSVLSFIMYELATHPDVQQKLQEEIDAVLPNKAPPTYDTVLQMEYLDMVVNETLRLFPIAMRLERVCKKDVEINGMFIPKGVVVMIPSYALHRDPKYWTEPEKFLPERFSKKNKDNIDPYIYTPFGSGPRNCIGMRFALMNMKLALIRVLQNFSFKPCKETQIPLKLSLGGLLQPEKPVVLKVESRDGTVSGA

C=C(C)C(=O)OCCCCCC
inactive: caspase-3 activation [1] 0.76% | outcome [2] | caspase-3 activation [3] 0.664% | caspase-3 activation [4] -0.643% | outcome [5] | outcome [6] | Potency [7] | Potency [8] | Potency [9]

CC(=O)c1cc(C)oc1C
inactive: caspase-3 activation [1] 0.543% | outcome [2] | caspase-3 activation [3] -0.25% | caspase-3 activation [4] 0.799% | outcome [5] | outcome [6] | Potency [7] | Potency [8] | Potency [9]

C=CCCC
inactive: caspase-3 activation [1] -0.34% | outcome [2] | caspase-3 activation [3] 1.14% | caspase-3 activation [4] -1.75% | outcome [5] | outcome [6] | Potency [7] | Potency [8] | Potency [9]

CCCCCCCN
inactive: caspase-3 activation [1] 1.08% | outcome [2] | caspase-3 activation [3] 2.21% | caspase-3 activation [4] -0.824% | outcome [5] | outcome [6] | Potency [7] | Potency [8] | Potency [9]

CC(CCl)OC(C)CCl (configuration not stated)
inactive: caspase-3 activation [1] -0.591% | outcome [2] | caspase-3 activation [3] 0.133% | caspase-3 activation [4] 1.69% | outcome [5] | outcome [6] | Potency [7] | Potency [8] | Potency [9]

Cc1cccc(C)c1[N+](=O)[O-]
inactive: caspase-3 activation [1] 0.452% | outcome [2] | caspase-3 activation [3] -0.326% | caspase-3 activation [4] -0.173% | outcome [5] | outcome [6] | Potency [7] | Potency [8] | Potency [9]

O=C(O)c1ccccc1[N+](=O)[O-]
inactive: caspase-3 activation [1] 0.745% | outcome [2] | caspase-3 activation [3] 1.85% | caspase-3 activation [4] 2.82% | outcome [5] | outcome [6] | Potency [7] | Potency [8] | Potency [9]

CCOc1ccccc1N
inactive: caspase-3 activation [1] 1.9% | outcome [2] | caspase-3 activation [3] -0.577% | caspase-3 activation [4] -1.95% | outcome [5] | outcome [6] | Potency [7] | Potency [8] | Potency [9]

C1COC1
inactive: caspase-3 activation [1] 0.626% | outcome [2] | caspase-3 activation [3] 1.05% | caspase-3 activation [4] -1.66% | outcome [5] | outcome [6] | Potency [7] | Potency [8] | Potency [9]

Cc1cccc(C)c1
inactive: caspase-3 activation [1] -0.476% | outcome [2] | caspase-3 activation [3] 0.714% | caspase-3 activation [4] 2.59% | outcome [5] | outcome [6] | Potency [7] | Potency [8] | Potency [9]

C=C(C)C1CC=C(C)C(OC(C)=O)C1 (configuration not stated)
inactive: caspase-3 activation [1] -0.114% | outcome [2] | caspase-3 activation [3] 2.65% | caspase-3 activation [4] 1.35% | outcome [5] | outcome [6] | Potency [7] | Potency [8] | Potency [9]

N#Cc1ccccc1
inactive: caspase-3 activation [1] -0.669% | outcome [2] | caspase-3 activation [3] 0.346% | caspase-3 activation [4] 1.36% | outcome [5] | outcome [6] | Potency [7] | Potency [8] | Potency [9]

Nc1ccccc1[N+](=O)[O-]
inactive: caspase-3 activation [1] -0.609% | outcome [2] | caspase-3 activation [3] 1.23% | caspase-3 activation [4] -2.96% | outcome [5] | outcome [6] | Potency [7] | Potency [8] | Potency [9]

O=c1[nH][nH]c(=O)c2cc([N+](=O)[O-])ccc12
inactive: caspase-3 activation [1] -0.0154% | outcome [2] | caspase-3 activation [3] -0.659% | caspase-3 activation [4] 4.2% | outcome [5] | outcome [6] | Potency [7] | Potency [8] | Potency [9]

Cc1ccc(C)c([N+](=O)[O-])c1
inactive: caspase-3 activation [1] 0.386% | outcome [2] | caspase-3 activation [3] -0.213% | caspase-3 activation [4] 0.434% | outcome [5] | outcome [6] | Potency [7] | Potency [8] | Potency [9]

c1ccc2n[nH]nc2c1
inactive: caspase-3 activation [1] 0.6% | outcome [2] | caspase-3 activation [3] -0.743% | caspase-3 activation [4] 1.96% | outcome [5] | outcome [6] | Potency [7] | Potency [8] | Potency [9]

CNC(=O)N(c1ccccc1)c1ccccc1
inactive: caspase-3 activation [1] 0.477% | outcome [2] | caspase-3 activation [3] 1.51% | caspase-3 activation [4] 0.502% | outcome [5] | outcome [6] | Potency [7] | Potency [8] | Potency [9]

CCCCCNCCCCC
inactive: caspase-3 activation [1] 0.424% | outcome [2] | caspase-3 activation [3] 0.00908% | caspase-3 activation [4] 1.85% | outcome [5] | outcome [6] | Potency [7] | Potency [8] | Potency [9]

C=Cc1ccc(C=C)cc1
inactive: caspase-3 activation [1] -0.657% | outcome [2] | caspase-3 activation [3] -0.942% | caspase-3 activation [4] 0.511% | outcome [5] | outcome [6] | Potency [7] | Potency [8] | Potency [9]

C=C(C)C(N)=O
inactive: caspase-3 activation [1] -0.474% | outcome [2] | caspase-3 activation [3] -0.402% | caspase-3 activation [4] -0.593% | outcome [5] | outcome [6] | Potency [7] | Potency [8] | Potency [9]

O=C(Cl)c1cccc([N+](=O)[O-])c1
inactive: caspase-3 activation [1] -1.19% | outcome [2] | caspase-3 activation [3] 3.32% | caspase-3 activation [4] 0.786% | outcome [5] | outcome [6] | Potency [7] | Potency [8] | Potency [9]

CC(C)Nc1ccccc1
inactive: caspase-3 activation [1] 1.26% | outcome [2] | caspase-3 activation [3] 0.457% | caspase-3 activation [4] 2.55% | outcome [5] | outcome [6] | Potency [7] | Potency [8] | Potency [9]

CCCC(C)CO (configuration not stated)
inactive: caspase-3 activation [1] 0.885% | outcome [2] | caspase-3 activation [3] 1.09% | caspase-3 activation [4] 1.12% | outcome [5] | outcome [6] | Potency [7] | Potency [8] | Potency [9]
